This note sets out measurements from PubChem BioAssay (NCATS).

The structures appear in SMILES notation. Results filed as inconclusive are left out. Values without a mark were called inactive. The source made the active and inactive calls. The call rests on the fitted dose curve; in most records, active means well fitted inhibition curve with a large enough effect; inconclusive means small, poorly fitted or top-dose-only effect; inactive means flat fitted curve, though single readings scatter.
On the % scale 0 is the no-effect control and ±100 the full control effect.

Glutathione peroxidase 1 (Homo sapiens), sequence (P07203 whole entry, looked up): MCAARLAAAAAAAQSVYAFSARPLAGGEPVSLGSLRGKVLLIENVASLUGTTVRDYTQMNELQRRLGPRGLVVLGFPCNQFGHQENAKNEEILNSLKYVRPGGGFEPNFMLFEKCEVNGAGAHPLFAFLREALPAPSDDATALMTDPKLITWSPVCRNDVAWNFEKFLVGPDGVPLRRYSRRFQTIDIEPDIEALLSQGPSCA

The target in the test is Glutathione peroxidase 1 (Homo sapiens) (UniProt P07203). In words: Primary qHTS Assay for Inhibitors of Recombinant Selenoprotein Glutathione Peroxidase 1 (GPX1) (AID 1845191). Further: nearly all actives have a fitted effect of over 65% in size. The note with it: recombinant GPX1, GR-coupled NADPH fluorescence, 15 min; series mostly up to 48.8 µM; activity, negative = inhibition: at the top concentration. In a few lines:
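NADPH consumption tracked by fluorescence at 340/450 nm between t=0 and t=15 min, room temperature. Final mix: 10 nM GPX1, 100 nM glutathione reductase, 1 mM GSH, 0.5 mM NADPH, 0.5 mM cumene hydroperoxide, 0.01% BSA; 30 min compound–enzyme preincubation.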
`COc1cc2ncnc(Nc3ccc(O)cc3)c2cc1OC`: the “activity, negative = inhibition” value was -7.63%. On to `CC(C)(C)NC(=O)[C@@H](c1cccnc1)N(C(=O)c1ccco1)c1ccc(C(C)(C)C)cc1`, for which the “activity, negative = inhibition” value was -26%. For the compound `C=C1CCC2C(C)(C)C(O)CCC2(C)C1CCC(C)CCOC(C)=O` (stereo not drawn), the “activity, negative = inhibition” value was -27.7% [at 27.7 µM]. Take `CC1(C)C=CN2C(=O)C3=CCCN3C(=O)[C@@H]2C[C@@]12Nc1ccccc1C2=O`: the “activity, negative = inhibition” value is -6.15% [at 27.7 µM]. For `OC/C=C/c1ccc(O[C@@H]2O[C@H](CO)[C@@H](O)[C@H](O)[C@H]2O)cc1`, the “activity, negative = inhibition” value is -3.45% [at 27.7 µM]. For the compound `C=C(C(=O)O)C1CC2=C(C)CCCC2(C)C[C@@H]1O` (stereo partly drawn), the result was inactive. `CO[C@H]1C[C@@H]2CC[C@@H](C)[C@@](O)(O2)C(=O)C(=O)N2CCCC[C@H]2C(=O)O[C@H]([C@H](C)C[C@H]2CC[C@@H](OP(C)(C)=O)[C@H](OC)C2)CC(=O)[C@H](C)/C=C(\C)[C@@H](O)[C@@H](OC)C(=O)[C@H](C)C[C@H](C)/C=C/C=C/C=C/1C`: the “activity, negative = inhibition” value was -4.77% [at 27.7 µM]. In the case of `CSc1ccc(C(=O)N[C@@H]2CCCC[C@@H]2NC(=O)CNC(=O)c2cc(C(F)(F)F)ccc2NC(=O)NC(C)C)cc1`, the result was inactive.

For the compound `C=CC(C)(C)c1[nH]c2cc3c(cc2c1CC1NC(=O)C2=CCCN2C1=O)C=CC(C)(C)O3` (stereo not drawn), the “activity, negative = inhibition” value was -25.6% [at 27.7 µM]. In the case of `COc1ccc(-n2[nH]c(=O)c3[nH]c4cc(Cl)ccc4c(=O)c3c2=O)c(C)c1`, the outcome was inactive.

As to `CC(=O)OCC1(O)CCC2C(COC3OC(CO)C(O)C(O)C3OC(=O)/C=C/c3ccc(O)cc3)=COC(OC(=O)CC(C)C)C21` (stereo not drawn), the “activity, negative = inhibition” value was 1.53% [at 15.3 µM]. On the same count and under the same terms, as for `CN=C(N)NCCCCC/C=C(/C)CC(C)C1OC(=O)C(C)C(O)/C=C/C(C)C(O)CC(O)C(C)C(O)CCC(C)C(O)CC2(O)OC(CC(OC(=O)CC(=O)O)CC(O)CC(O)C(C)C(O)/C(C)=C/CCC1C)CC(O)C2O` (stereo not drawn), the figure is -18.3% [at 15.3 µM].

In the case of `COc1ccc([C@@]2(O)c3c(ccc(CC=C(C)C)c3O)NC(=O)[C@@H]2OC)cc1`, the “outcome” value is “inactive [at 27.7 µM]”. The same measure, in the same setting: as for `C[C@@H]1CCC/C=C/[C@H]2CC(=O)C[C@@H]2[C@@H](O)/C=C/C(=O)O1`, the entry is “inactive”.

On to `CC1(C)CCCC2(C)C(CO)C(CO)=CCC12` (stereo not drawn), for which the “activity, negative = inhibition” value is -7.11%. Consider `C[C@@H]1O[C@@H](O[C@@H]2[C@@H](O)[C@H](O[C@H]3CC[C@@]4(C)C(CC[C@]5(C)C4CC=C4[C@@H]6CC(C)(C)CC[C@]6(C(=O)O[C@@H]6O[C@H](CO)[C@@H](O)[C@H](O)[C@H]6O)CC[C@]45C)C3(C)C)O[C@H](C(=O)O)[C@H]2O)[C@H](O)[C@H](O)[C@H]1O` (stereo partly drawn), for which the “activity, negative = inhibition” value was 2.71% [at 15.3 µM]. Regarding `CC(=O)O[C@@H]1CC(C)=C2[C@H]1[C@H](C)CC[C@H]2/C=C(\C)C(=O)O`, the outcome was inactive. As to `C=CC(=O)Nc1cc(Nc2ncc(Cl)c(-c3c[nH]c4ccccc34)n2)c(OC)cc1N(C)CCN(C)C`, the “activity, negative = inhibition” value is -26.1%. Consider `COc1ccc(C2COc3cc(O)ccc3C2)c(O)c1` (stereo not drawn), for which the outcome was inactive. Turning to `C=C1[C@H](OC(C)=O)[C@H]2[C@@H](OC(C)=O)[C@](C)(OC(C)=O)C[C@]2(OC(C)=O)C(=O)[C@H](C)/C=C/C(C)(C)C(=O)[C@H](OC(=O)C(C)C)[C@H]1OC(C)=O`, the “activity, negative = inhibition” value is -7.91% [at 15.3 µM]. On to `Cc1ccccc1C#Cc1ccc(CCC(=O)O)cc1`, for which the “activity, negative = inhibition” value was -18.3%. In the case of `COC(=O)Cc1cc2c(c([N+](=O)[O-])c1)N(C(=O)CC[C@H](N)C(=O)O)CC2`, the outcome was inactive. With `COc1cc(Br)c(S(=O)(=O)Nc2ccc(C(F)(F)F)c(O[C@@H]3CCN(C)C3)c2)cc1OC`, the “activity, negative = inhibition” value was -6.98%. For the compound `N#CC(c1ccnc(OCc2ccc(CN3CCOCC3)cc2)n1)c1nc2ccccc2s1` (stereo not drawn), the outcome was inactive. Take `Cc1ccc(S(=O)(=O)Nc2ccccc2N2CCCCC2)s1`: the “activity, negative = inhibition” value was -19.3%. Take `C/C=C1\[C@H](O[C@@H]2O[C@H](CO)[C@@H](O)[C@H](O)[C@H]2O)OC=C2C(=O)OCCc3ccc(O)c(c3)Oc3ccc(cc3)CCOC(=O)C[C@H]21`: the “activity, negative = inhibition” value is -16.9% [at 15.3 µM]. With `COc1c(/C=C/C(C)(C)O)ccc2c1C(=O)OCc1cc(C)cc(O)c1O2`, the “outcome” value is “inactive [at 27.7 µM]”. With `CC(C)/C=C1\NC(=O)C(C(C)C)n2c1nc1c(c2=O)C=CC=CO1` (stereo not drawn), the “activity, negative = inhibition” value is -8.85% [at 27.7 µM]. For `C=C1C(OC(C)=O)CCC2(C)CC3(OC)OC(=O)C(C)=C3CC12` (stereo not drawn), the “outcome” value is “inactive [at 27.7 µM]”. In the case of `O=C1C=CC(O)(/C=C/C(=O)OC[C@H]2O[C@@H](Oc3ccc(O)cc3)[C@H](O)[C@@H](O)[C@@H]2O)C=C1`, the “activity, negative = inhibition” value was -5.71% [at 27.7 µM]. For the compound `O=S(=O)(Nc1ccccn1)c1ccc(N=Cc2c(O)[nH]c3ccc4ncsc4c23)cc1`, the outcome was “inactive [at 9.52 µM]”. On to `COc1cc(N)c(Cl)cc1C(=O)NC[C@@H]1CCN2CCC[C@@H]12`, for which the “activity, negative = inhibition” value was -14%. As for `C=C1CCC2C(C)(C)CCC[C@]2(C)[C@H]1C/C=C(\CO)C(=O)C(=O)O` (stereo partly drawn), the “activity, negative = inhibition” value was -15.5% [at 27.7 µM].
